Measurements reported in a collection of fitness landscapes (doi:10.1016/j.celrep.2020.107928).
In all, about 81,000 sequences were measured (“one-hybrid fitness for binding parS DNA”: median about -0.17, highest 2% from about 0.51 on). The sample as a whole holds a higher share of the highest values than the screen did.

B1: Caulobacter ParB omega fusion; a variant is named by its letters at X, in order, B8GW30 (parent)
chain: MESVVVGEPGMSEGRRGLGRGLSALLGEVDAAPAQAPGEQLGGSREAPIEILQRNPDQPRRTFREEDLEDLSNSIREKGVLQPILVRPSPDTAGEYQIVAGERAWRAAQRAGLKTVPIMVRELDDLAVLEIGIIENVQRADLNVLEEALSYKVLMEKFERTQENIAQTIGKSXSHVANXMRLLXLPDEVQSYLVSGELTAXHARAIAAAADPVALAKQIIEGGLSVRETEALARKAPNLSAGKSKGGRPPRVKDTDTQALESDLSSVLGLDVSIDHRGSTGTLTITYATLEQLDDLCNRLTRGI

Variants of: B1
Test: one-hybrid fitness for binding parS DNA (scaled: cognate 1, non-cognate 0); higher = stronger binding
Conditions: with parS DNA site
Method in brief: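 Caulobacter ParB libraries with four specificity codons randomised were screened by bacterial one-hybrid selection in the E. coli USO strain, using a HIS3 reporter whose site lies 19 bp from the promoter. Selection ran for 48 hours at 37°C on M9 lacking histidine, with 0.1 mM IPTG and 5 mM 3-AT. Plasmids were Illumina-sequenced before and after selection, three replicate libraries were pooled, and variants with under 10 reads were dropped. Fitness is the log change in each variant's read ratio to wild type, rescaled against the cognate and non-cognate sites.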

Row | Variant | one-hybrid fitness for binding parS DNA
1 | AKFS | ≤ 0.2
2 | MTSR | ≤ 0.2
3 | VNNR | ≤ 0.2
4 | RRHD | ≤ 0.2
5 | RRHH | ≤ 0.2
6 | RRHS | 0.645
7 | RRHP | ≤ 0.2
8 | RRHN | 0.689
9 | RRHK | ≤ 0.2
10 | LFLC | ≤ 0.2
11 | DLIT | ≤ 0.2
12 | RDNY | ≤ 0.2
13 | TIRM | ≤ 0.2
14 | VENG | ≤ 0.2
15 | NEVT | ≤ 0.2
16 | GRRY | ≤ 0.2
17 | QQLD | ≤ 0.2
18 | MQRR | ≤ 0.2
19 | PCLL | ≤ 0.2
20 | ARAW | ≤ 0.2
21 | RIKR | ≤ 0.2
22 | RIVQ | ≤ 0.2
23 | RIVC | 0.942
24 | RIKC | 0.805

Row | Variant | one-hybrid fitness for binding parS DNA
25 | RIVM | 0.281
26 | RIKQ | ≤ 0.2
27 | MKRV | ≤ 0.2
28 | RFFC | 0.674
29 | RFAC | 0.91
30 | RFFY | 0.269
31 | NFAC | ≤ 0.2
32 | RFAN | 0.372
33 | RFFN | 0.262
34 | WGLC | ≤ 0.2
35 | MPTN | ≤ 0.2
36 | GFLD | ≤ 0.2
37 | EFEC | ≤ 0.2
38 | RQAY | 0.444
39 | RQAR | ≤ 0.2
40 | RQAG | 1
41 | RQFN | 0.363
42 | RQFG | 0.917
43 | RQFD | ≤ 0.2
44 | WVPR | ≤ 0.2
45 | RQAP | ≤ 0.2
46 | RQSP | ≤ 0.2
47 | RQAS | 0.988
48 | RQQS | 0.987

Row | Variant | one-hybrid fitness for binding parS DNA
49 | RQSS | 0.979
50 | RQQD | ≤ 0.2
51 | RQWH | ≤ 0.2
52 | RQWP | ≤ 0.2
53 | RQSN | 0.438
54 | RQWS | 0.959
55 | RQQP | ≤ 0.2
56 | RQAH | ≤ 0.2
57 | KHSR | ≤ 0.2
58 | ICNS | ≤ 0.2
59 | TSSN | ≤ 0.2
60 | FLHK | ≤ 0.2
61 | SFKN | ≤ 0.2
62 | PRKR | ≤ 0.2
63 | NSVS | ≤ 0.2
64 | GRDV | ≤ 0.2
65 | RQFH | ≤ 0.2
66 | RQFS | 0.957
67 | RQCH | ≤ 0.2
68 | RQYN | 0.393
69 | RQLS | 1.02
70 | RQFP | ≤ 0.2
71 | RQYS | 1
72 | RQYP | ≤ 0.2

Row | Variant | one-hybrid fitness for binding parS DNA
73 | RQCN | 0.416
74 | RQCS | 0.976
75 | RQLN | 0.439
76 | RQLP | ≤ 0.2
77 | AMKF | ≤ 0.2
78 | SCQY | ≤ 0.2
79 | YPKA | ≤ 0.2
80 | IKCR | ≤ 0.2
81 | AFFR | ≤ 0.2
82 | MTRW | ≤ 0.2
83 | RQHP | ≤ 0.2
84 | RQHS | 0.988
85 | RQGN | 0.441
86 | RQHN | 0.425
87 | RQRD | ≤ 0.2
88 | RQRN | 0.451
89 | RQGP | ≤ 0.2
90 | RQGS | 0.978
91 | RQRS | 0.918
92 | KTML | ≤ 0.2
93 | PITI | ≤ 0.2
94 | GSLR | ≤ 0.2
95 | VPIR | ≤ 0.2
96 | RREK | ≤ 0.2

Row | Variant | one-hybrid fitness for binding parS DNA
97 | RREG | 0.915
98 | RHEG | 0.898
99 | RCEG | 0.915
100 | RHEP | ≤ 0.2
101 | RHEH | ≤ 0.2
102 | RTEG | 0.893
103 | RPEG | ≤ 0.2
104 | RDEG | ≤ 0.2
105 | RTEF | 0.202
106 | RREY | 0.295
107 | RTEQ | ≤ 0.2
108 | TLIV | ≤ 0.2
109 | SWMS | ≤ 0.2
110 | PFMN | ≤ 0.2
111 | ASAS | ≤ 0.2
112 | TTEV | ≤ 0.2
113 | EKIY | ≤ 0.2
114 | VYPH | ≤ 0.2
115 | PRMG | ≤ 0.2
116 | VNWT | ≤ 0.2
117 | LVHA | ≤ 0.2
118 | SFKQ | ≤ 0.2
119 | RAEP | ≤ 0.2
120 | RIEG | 0.771

Row | Variant | one-hybrid fitness for binding parS DNA
121 | RAEH | ≤ 0.2
122 | RIED | ≤ 0.2
123 | RMEL | ≤ 0.2
124 | RAEG | 0.852
125 | RKED | ≤ 0.2
126 | RKEG | 0.949
127 | RMEI | ≤ 0.2
128 | RIEI | ≤ 0.2
129 | RKEF | ≤ 0.2
130 | RMEG | 0.86
131 | HTCW | ≤ 0.2
132 | CSFT | ≤ 0.2
133 | DPQT | ≤ 0.2
134 | PMYE | ≤ 0.2
135 | ASIR | ≤ 0.2
136 | RLED | ≤ 0.2
137 | RSEG | 0.802
138 | RFEG | 0.731
139 | DFEG | ≤ 0.2
140 | REEG | ≤ 0.2
141 | RLEN | 0.4
142 | RLEG | 0.925
143 | RGEG | 0.474
144 | NFEG | ≤ 0.2

Row | Variant | one-hybrid fitness for binding parS DNA
145 | HYRI | ≤ 0.2
146 | IEVV | ≤ 0.2
147 | YPPA | ≤ 0.2
148 | NRYK | ≤ 0.2
149 | SSLC | ≤ 0.2
150 | PCWL | ≤ 0.2
151 | TTWY | ≤ 0.2
152 | CCRS | ≤ 0.2
153 | RMFK | ≤ 0.2
154 | RMFY | 0.492
155 | RMAG | 1.01
156 | RMAP | 0.205
157 | RMFG | 1
158 | RMAD | 0.207
159 | LSRQ | ≤ 0.2
160 | RFMR | ≤ 0.2
161 | RIIF | ≤ 0.2
162 | RIPM | ≤ 0.2
163 | RIIM | 0.273
164 | RIPC | 0.626
165 | RIIC | 0.901
166 | RIPY | 0.232
167 | SCFV | ≤ 0.2
168 | QTMW | ≤ 0.2

Row | Variant | one-hybrid fitness for binding parS DNA
169 | SRTC | ≤ 0.2
170 | RIWT | 0.83
171 | RIQN | 0.449
172 | RIQP | ≤ 0.2
173 | RIGT | 0.924
174 | RIGK | ≤ 0.2
175 | RICK | 0.208
176 | RIWF | 0.282
177 | RIGQ | 0.204
178 | RICT | 0.853
179 | RICD | ≤ 0.2
180 | RIWN | 0.455
181 | RIQT | 0.886
182 | LPLM | ≤ 0.2
183 | WSVC | ≤ 0.2
184 | AQMM | ≤ 0.2
185 | DELW | ≤ 0.2
186 | QKSV | ≤ 0.2
187 | HVTI | ≤ 0.2
188 | GLLA | ≤ 0.2
189 | RINT | 0.914
190 | RINP | ≤ 0.2
191 | RIYT | 0.926
192 | RISQ | ≤ 0.2

Row | Variant | one-hybrid fitness for binding parS DNA
193 | RIYD | ≤ 0.2
194 | RINN | 0.469
195 | RIYP | 0.203
196 | RIDT | 0.725
197 | RIDR | ≤ 0.2
198 | RIST | 0.929
199 | RIDF | 0.257
200 | RISF | 0.21
201 | NRPF | ≤ 0.2
202 | CRDC | ≤ 0.2
203 | QFLC | ≤ 0.2
204 | PTYG | ≤ 0.2
205 | RARL | ≤ 0.2
206 | GSHT | ≤ 0.2
207 | MNLG | ≤ 0.2
208 | RIRR | ≤ 0.2
209 | RIRT | 0.848
210 | RIRK | ≤ 0.2
211 | WPQC | 0.245
212 | SGVD | ≤ 0.2
213 | RIAS | 1.04
214 | RIAN | 0.432
215 | RIFP | 0.206
216 | RIFD | ≤ 0.2

Row | Variant | one-hybrid fitness for binding parS DNA
217 | RIFS | 0.995
218 | RIAD | 0.212
219 | VTEW | ≤ 0.2
220 | YCGR | ≤ 0.2
221 | AFAS | ≤ 0.2
222 | ARMN | ≤ 0.2
223 | VELC | ≤ 0.2
224 | RNDY | 0.256
225 | RNNK | ≤ 0.2
226 | RNNC | 0.869
227 | RNDC | 0.617
228 | RNNM | 0.28
229 | RNDD | ≤ 0.2
230 | RMSR | ≤ 0.2
231 | RKSK | ≤ 0.2
232 | RMSK | ≤ 0.2
233 | RMSG | 1.02
234 | RKSY | 0.366
235 | RLSF | 0.246
236 | DFSG | ≤ 0.2
237 | RLSG | 1.01
238 | RKSG | 0.928
239 | NFSG | ≤ 0.2
240 | RFSG | 0.97

Row | Variant | one-hybrid fitness for binding parS DNA
241 | RLSQ | ≤ 0.2
242 | NHHN | ≤ 0.2
243 | WADR | ≤ 0.2
244 | REQN | ≤ 0.2
245 | AVAR | ≤ 0.2
246 | GWDC | ≤ 0.2
247 | RDVW | ≤ 0.2
248 | SSNE | ≤ 0.2
249 | RTSY | 0.489
250 | RTSG | 1
251 | RISY | 0.477
252 | RCSG | 0.997
253 | RSSK | ≤ 0.2
254 | RDSG | ≤ 0.2
255 | RISG | 1.01
256 | RESG | 0.217
257 | RISK | ≤ 0.2
258 | RTSQ | ≤ 0.2
259 | RSSG | 0.993
260 | RPSG | ≤ 0.2
261 | EQLF | ≤ 0.2
262 | KYRN | ≤ 0.2
263 | QKYR | ≤ 0.2
264 | DTLV | ≤ 0.2

Row | Variant | one-hybrid fitness for binding parS DNA
265 | PHRR | ≤ 0.2
266 | DRAS | ≤ 0.2
267 | GTSE | ≤ 0.2
268 | LHRT | ≤ 0.2
269 | RCRN | 0.387
270 | RRYN | 0.557
271 | RCYN | 0.545
272 | RPYN | ≤ 0.2
273 | RCDN | 0.376
274 | RRRN | 0.788
275 | KAEG | ≤ 0.2
276 | AMIC | ≤ 0.2
277 | RFAA | 0.559
278 | RGAA | 0.32
279 | EFAA | ≤ 0.2
280 | RWAA | 0.378
281 | RCAA | 0.596
282 | RPAA | ≤ 0.2
283 | RFFA | 0.492
284 | RSAA | 0.554
285 | RDAA | ≤ 0.2
286 | QVSF | ≤ 0.2
287 | LAKQ | ≤ 0.2
288 | WWDC | ≤ 0.2

Row | Variant | one-hybrid fitness for binding parS DNA
289 | RWHK | ≤ 0.2
290 | RQFQ | ≤ 0.2
291 | RQFR | ≤ 0.2
292 | RQAT | 0.884
293 | RQAN | 0.419
294 | RQAD | ≤ 0.2
295 | RQFT | 0.759
296 | MIFS | ≤ 0.2
297 | SNTE | ≤ 0.2
298 | YHPR | ≤ 0.2
299 | RCGL | ≤ 0.2
300 | LEEV | ≤ 0.2
301 | SVPL | ≤ 0.2
302 | GMVS | ≤ 0.2
303 | QIKS | ≤ 0.2
304 | RMWN | 0.43
305 | RCWT | 0.908
306 | REWT | ≤ 0.2
307 | RSWT | 0.756
308 | RMWH | 0.231
309 | RMWT | 0.904
310 | RDWT | ≤ 0.2
311 | RGWT | 0.388
312 | RPWT | ≤ 0.2
